# Test results reported in the supplement of paper PMC8726507.
# Tested on: Plasmodium falciparum NF54-HGL (transmission to Anopheles stephensi)
# Experiment: percentage of barcode signal found in uninfected mosquitoes (transmission-blocking activity); higher = stronger blocking of transmission to mosquito, active = 80 or more
# Settings: 20 µM; gametocyte preincubation time 24 h; readout time post-feed 8 days
# Protocol: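 The mixture was fed to Anopheles stephensi in 96-well plates as blood meals tagged with DNA-barcoded Asaia bacteria. Eight days later, mosquitoes were classed infected or uninfected by luminescence (mean + 5 SD of unfed controls). Barcodes were quantified by Luminex MagPlex-TAG in the pooled uninfected and infected Asaia cultures, background-corrected, and the score is % of barcode signal in uninfected mosquitoes = 100*Iu/(Iu+Ii).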
row,Structure (SMILES),percentage of barcode signal found in uninfected mosquitoes
1,Cc1nn(C)cc1C(C)Nc1nncc(-c2ccc(C(F)(F)F)cc2)n1 (stereo not given),89.3% (active)
2,Cc1ccc(S(=O)(=O)Nc2ccc(CN3CCN(C(=O)c4cccc(C#N)c4)CC3)cc2)cc1,0.0235% (inactive)
3,Cc1cccc(-c2nc(Nc3ccncn3)c3sccc3n2)n1,91.4% (active)
4,Cc1nc(-c2ccccn2)nc(N(C)CCc2ccccc2)c1Cl,92% (active)
5,COc1ccc(Oc2ccc([C@@H](C)N(C)c3ncc4c(N)nc(N)nc4n3)cc2)cc1,72.1% (inactive)
6,O=C(NCc1cc(Cl)cc(Cl)c1)c1c(C(F)(F)F)nc2ccccn12,20% (inactive)
7,FC(F)(F)c1cccc(-c2nc3c(NCc4ccncc4)nccc3[nH]2)c1,2.48% (inactive)
8,NCCC(O)C(=O)N[C@@H]1C[C@H](N)[C@@H](OC2O[C@H](CN)[C@@H](O)[C@H](O)[C@H]2O)[C@H](O)C1OC1O[C@H](CO)[C@@H](O)[C@H](N)[C@H]1O (stereo not given in full),37.6% (inactive)
9,CCc1ccccc1-n1c(C)cn2c3c(=O)n(C(C(=O)OC)C(C)C)c(=O)n(C)c3nc12 (stereo not given),54.1% (inactive)
10,Cc1ccccc1C(=O)N1N=C(Nc2ccccc2)SC1(C)C,-0.332% (inactive)
11,CN1CCC(NCc2cccc(-c3ccc(S(=O)(=O)NCc4ccccc4)cc3)c2)CC1,98.6% (active)
12,CN1CCC(c2cc(-c3ccncc3)c(-c3ccc(F)cc3)[nH]2)CC1,78.1% (inactive)
13,O=C(OCc1ccccc1)N1CCC(c2cc(-c3ccncc3)c(-c3ccc(F)cc3)[nH]2)CC1,16.8% (inactive)
14,CCN(CC)CCCN1CCN(C(=O)c2cccc(-c3noc(C(F)(F)F)n3)c2)CC1,64.3% (inactive)
15,COc1cc(C(F)(F)F)nc2ccc(C)c(N)c12,-0.0386% (inactive)
16,c1ccc(C[C@@H]2CN(c3nccc(Oc4ccc(-n5ccnc5)cc4)n3)CCN2)cc1,35.3% (inactive)
17,O=C1[C@@H](Oc2ccccc2)[C@@H](c2ccc(Cl)cc2)N1CCn1cnc2c(NCc3ccccc3)ncnc21,1.2% (inactive)
18,CC(C)(C(=O)Nc1ccc(F)cc1)n1cc(-c2ccccc2F)cn1,0.429% (inactive)
19,Cc1cc(C)c2cc(C(=O)NC3CCCCCCC3)[nH]c2c1,0.265% (inactive)
20,Cc1cc(NC(=O)c2ccc(Oc3ccc(Cl)cc3O)o2)no1,33% (inactive)
